From PubChem BioAssay
Anthrax LF inh2 – inhibitors of Bacillus anthracis lethal factor protease; inhibition, % at 10 µM; P15917; multiplex microsphere protease cleavage assay, LF; 360,000 compounds, 0.12% hits; note: plate controls were buffer without enzyme for full effect and enzyme alone for no effect
BoNT A protease – inhibitors of Botulinum neurotoxin A light chain protease; inhibition, % at 10 µM; 360,000 compounds, 0.17% hits; AID 588499; multiplex microsphere protease substrate cleavage, flow cytometry; note: plate controls were buffer without enzyme for full effect and enzyme alone for no effect
BoNT-F LC inh – blocks Botulinum neurotoxin F light chain protease; AID 588497; Multiplex microsphere protease cleavage assay, flow cytometry; inhibition, % at 10 µM; 360,000 compounds, 0.22% hits; in the data active = inhibition above about 35%, passing the limit was not always enough; inconclusive = no clear call, values can overlap the other calls; note: plate controls were buffer without enzyme for full effect and enzyme alone for no effect
FBA Mtb inh – inhibitors of M. tuberculosis fructose-bisphosphate aldolase; 360,000 compounds, 2.3% hits; purified M. tuberculosis FBA, fluorescence read-out; P9WQA3; inhibition, % at 1 µM; in the data active = inhibition above about 27%;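 note: 0% = vehicle and 100% = reference inhibitor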
Autofluor counter – counter-screen for toxin protease inhibitors: compound fluorescence; fluorescence intensity (no concentration beside the values); 360,000 compounds, 3.1% hits; compound autofluorescence counterscreen, microsphere flow cytometry; hits give high values; in the data active = fluorescence intensity above about 16000; inconclusive = no clear call, values can overlap the other calls
GDH-TPI counter – GDH-TPI coupled enzyme inhibition counter-screen. GDH-TPI coupled enzyme counterscreen, NADH absorbance. inhibition, % at 4.8 µM. 360,000 compounds, 1.2% hits. AID 588335; in the data active = inhibition above about 30%;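 note: 0% = DMSO wells and 100% = wells lacking the enzyme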
Starred values were filed as active, the others as inactive; ? = inconclusive; / = no result given; + = active, no number. Most compounds without a hit are left out; they make up all but 6.7% or so of the library. Cut-off read from the data, not from the text of the source, unless noted: active = inhibition above about 30%; inconclusive = no clear call, values can overlap the other calls; inactive = below that.

SMILES	Anthrax LF inh2	BoNT A protease	BoNT-F LC inh	FBA Mtb inh	Autofluor counter	GDH-TPI counter
O=C(OCc1c(Cl)nc2sccn12)c1cc2c(s1)CCCC2	-4	-1	-8	1	4332	0
CCCOc1ccc(C(=O)OCCN(CC)CC)cc1N	-4	0	-7	2	4207	9
CCOc1ccc(C(=O)Nc2c3c(nn2-c2cccc(Cl)c2)CS(=O)C3)cc1 (stereo unspecified)	0	-1	-1	-1	22721*	1
CCCCOC(=O)c1cc(=O)[nH]c2ccccc12	-3	2	2	6	22271*	11
COC(=O)c1cc(Cl)ccc1NCC(N)c1ccccc1 (stereo unspecified)	-4	0	-23	115*	6037	/
COc1ccccc1N(C(=O)c1snc(C(N)=O)c1N)C(C(=O)NCCC(C)C)c1ccco1 (stereo unspecified)	-2	4	5	14	18096*	7
Cn1c(=O)cc(NCCc2ccccc2)[nH]c1=O	-2	1	-3	0	3420	-6
O=c1cnnc(N/N=C/c2ccccn2)[nH]1	-5	-4	-1	-2	4689	19
Cc1cc(C(=O)COC(=O)c2ccc3c(c2)NC(=O)CS3)c(C)n1CCc1ccc(Cl)cc1	-1	-2	0	0	3511	3
CCCc1cc(Nc2cccc(OC)c2)n2ncnc2n1	2	2	1	0	23259*	5
Cc1nc(N2CCN(Cc3ccccc3)CC2)nc2c1C(=O)CCC2	-5	0	29	-6	4263	-5
Cc1ccc2c(c1)c1nc3ccccc3nc1n2CCN1CCOCC1	21	24	16	-3	2248	34*
O=C1CS/C(=N/N=C/c2ccco2)N1Cc1ccc(F)cc1	-14	-1	?	-1	3435	38*
COc1ccc(C2NC(=O)NC3=C2CCc2ccccc23)cc1 (stereo unspecified)	-5	1	3	34*	4325	11
Nc1ccc2oc(-c3ccc4nc[nH]c4c3)nc2c1	-5	1	-21	6	5864	31*
Cc1ccc(S(=O)(=O)Nn2c(O)c(C=C3N=c4ccccc4=N3)sc2=S)cc1	6	8	-5	-14	5052	23
O=C(c1cc(-c2ccccc2Cl)nc2ccccc12)N1CCC1	-5	-3	-13	-3	5187	-9
CC1CCCCN1C/C=C/c1ccccc1[N+](=O)[O-] (stereo unspecified)	0	-3	-1	0	23342*	0
CCOC(=O)c1c(NC(=O)COC(=O)c2ncc(Cl)c(Cl)c2Cl)sc(C(=O)N(C)C)c1C	-2	-1	-6	-3	5267	5
COc1ccc(-c2cc(C(=O)NCc3ccccc3)no2)cc1OC	4	3	3	2	21267*	12
CCOc1ccc(C2C(C#N)=C(N)Oc3cc(O)ccc32)cc1OCC (stereo unspecified)	-16	0	6	6	4284	2
CCN(CC)C(=O)CC(c1ccc2c(c1)OCO2)c1c(OC)cc(OC)c2ccc(=O)oc12 (stereo unspecified)	-6	0	7	0	3758	15
O=C(Nc1ccccc1C(=O)NCc1ccco1)c1ccco1	-1	-2	-4	-2	17328*	7
COc1ccc(OCc2nc(C#N)c(N3CCN(c4ccc(OC)cc4)CC3)o2)cc1	-8	-1	-6	-2	5128	-3
CCOc1ccc(C2Nc3ccc4ccccc4c3-c3c2c(=O)oc2ccccc32)cc1 (stereo unspecified)	1	1	3	3	12808	18
SMILES	Anthrax LF inh2	BoNT A protease	BoNT-F LC inh	FBA Mtb inh	Autofluor counter	GDH-TPI counter
COC(=O)c1cccc(Cn2c(Cl)c(/C=N/NC(=O)c3ccco3)sc2=O)c1	0	0	1	-2	4377	35*
COc1ccc(N(CC(O)CN2CCCCC2)S(=O)(=O)c2ccc(C)cc2)cc1 (stereo unspecified)	-13	?	4	-2	20804*	4
COc1ccc(-c2ccc([C@H]3[C@H]4C=CC[C@@H](C)[C@@H]4C(=O)N3Cc3ccccc3)c(F)c2)cc1	-4	0	0	3	2982	3
Cc1ccccc1OCC(=O)OCC(=O)Nc1cc(S(C)(=O)=O)ccc1Cl	7	-1	-5	3	4527	1
CC(=O)N(C)C1=C(N2CCOCC2)C(=O)c2ccccc2C1=O	-3	-4	-4	-9	24878*	11
CC1(C(=O)NC2CCCC2)CCC(=O)N1Cc1cccs1 (stereo unspecified)	-4	?	-4	2	22707*	0
N#Cc1cc2c(nc1SCC(=O)Nc1cc(Cl)ccc1Cl)C1CCN2CC1	2	?	-2	2	20370*	6
CCOC(=O)N1CCN(S(=O)(=O)c2ccc(C)cc2)C1	-6	0	2	5	3745	3
Cc1cc(NCCCO)n2c(nc3ccccc32)c1C#N	1	0	1	181*	2506	10
CC1CCN(C(=O)c2cc(-c3ccc4c(c3)OCO4)on2)CC1	-5	-1	-9	3	3924	2
O=C(CNS(=O)(=O)c1cccs1)N1CCN(c2ccccc2F)CC1	2	-2	29	0	3694	7
CC(=O)Nc1ccc(Nc2c3c4c(cccc4n(C)c2=O)C(=O)c2ccccc2-3)cc1	-5	0	-13	-5	1891	20
O=C(CNS(=O)(=O)c1cccs1)N1CCN(c2ccccn2)CC1	0	-1	-5	87*	2225	8
Nc1ccccc1-c1nnn(CC(=O)Nc2ccc3c(c2)OCCO3)n1	0	2	-2	1	5856	-12
COc1ccc(/C=C/C(=O)Nc2ccc(S(=O)(=O)Nc3onc(C)c3C)cc2)cc1OC	-10	-1	-3	0	4376	37*
COc1ccc(C(=O)Cn2c(C(=O)/C=C/c3ccccc3)nc3ccccc32)cc1	5	3	5	-3	2926	32*
CCOC(=O)c1sc(=S)n(-c2ccccc2)c1C	0	1	8	2	5824	34*
CC1CCCCN1C(=O)COC(=O)c1ccc(N2CCCC2=O)cc1 (stereo unspecified)	4	1	0	-1	3461	-11
Cc1ccc(C)c(NC2=NS(=O)(=O)c3ccccc32)c1	-2	0	-2	-4	11458	-2
Cc1ccc(C)c(NC(=O)CCC(=O)N/N=C/c2ccc[nH]2)c1	-1	-1	-3	-2	21086*	13
Cc1ccc(-n2nc(CC#N)c(C#N)c2N)cc1	1	0	-2	-1	2762	6
NNc1nc(N)c2c(n1)-c1ccccc1CC21CCCC1	-5	-1	-10	18	1777	12
O=CN1CCC(=O)N(Cc2ccccc2)c2ccccc21	-2	?	-6	3	24835*	6
CCCCCn1c(CN2CCN(Cc3ccccc3)CC2)nc2c1c(=O)[nH]c(=O)n2C	0	-1	-1	6	22888*	2
